Source: the supplement of paper PMC9950053
Structures can show the parent of a compound that is named as a salt.

What follows are molecules tested on Danio rerio larvae (5 dpf) (assay: 1-h baseline activity (% time moving, periods 1-6) minus DMSO control (percentage points); higher = more locomotor activity than DMSO larvae). Conditions: 10 µM; exposure time: 3 h pre-incubation + 3 h imaging.
Experimental: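 Wild-type 5 dpf zebrafish larvae (n=48 per drug, 96-well plates, 28.5 °C) were exposed to Tocris FDA-approved library compounds at 10 µM (0.1% DMSO) for 3 h before and 3 h during imaging. Images were taken every 6 s during visual (moving coloured lines) and acoustic stimuli, and larvae were tracked with the DeepLabCut-based Z-LaP Tracker. Each behavioural measure is the treated-group mean minus the DMSO vehicle control mean (n=844), in percentage points. This mapping covers compounds with 4-character plate codes.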
`COC(=O)C1=C(C)NC(C)=C(C(=O)OC(C)C)C1c1cccc2nonc12` (stereo not given) [Isradipine] was tested, and the 1-h baseline activity was -3.08.
For `Cc1ccc(N(CC2=NCCN2)c2cccc(O)c2)cc1` [Phentolamine Mesylate], the 1-h baseline activity was 7.71.
`CC(C)c1ccc2oc3nc(N)c(C(=O)O)cc3c(=O)c2c1` [Amlexanox] was tested, and the 1-h baseline activity was 5.8.
With `OCCN(CCO)c1nc(N2CCCCC2)c2nc(N(CCO)CCO)nc(N3CCCCC3)c2n1` [Dipyridamole] the 1-h baseline activity was -3.7.
`CCOc1nc2cccc(C(=O)O)c2n1Cc1ccc(-c2ccccc2-c2noc(=O)[nH]2)cc1` [Azilsartan] gave a 1-h baseline activity of 1.25.
With `CCOC(=O)C1=C(C)NC(C)=C(C(=O)OC)C1c1cccc(Cl)c1Cl` (stereo not given) [Felodipine] the 1-h baseline activity was -15.3.
With `CC(C)CN(C[C@@H](O)[C@H](Cc1ccccc1)NC(=O)O[C@H]1CO[C@H]2OCC[C@H]21)S(=O)(=O)c1ccc(N)cc1` [Darunavir] the 1-h baseline activity was 10.3.
For `COC(c1ccccc1)(c1ccccc1)[C@H](Oc1nc(C)cc(C)n1)C(=O)O` [Ambrisentan], the 1-h baseline activity was 0.292.
Molecule `CO[C@H]1/C=C/O[C@@]2(C)Oc3c(C)c(O)c4c(O)c(c5c(nc6cc(C)ccn65)c4c3C2=O)NC(=O)/C(C)=C\C=C\[C@H](C)[C@H](O)[C@@H](C)[C@@H](O)[C@@H](C)[C@H](OC(C)=O)[C@@H]1C` [Rifaximin] has a 1-h baseline activity of -1.58.
Work on `CCCN(CCC)S(=O)(=O)c1ccc(C(=O)O)cc1` [Probenecid] yielded a 1-h baseline activity of -2.34.
Work on `Nc1cccc2c1CN(C1CCC(=O)NC1=O)C2=O` (stereo not given) [Lenalidomide] yielded a 1-h baseline activity of -7.06.
`Nc1nc2c(ncn2COCCO)c(=O)[nH]1` [Acyclovir] showed a 1-h baseline activity of -2.63.
With `CN1CCC[C@@H]1Cc1c[nH]c2ccc(CCS(=O)(=O)c3ccccc3)cc12` [Eletriptan hydrobromide] the 1-h baseline activity was 2.42.
Work on `CCc1ccc(CCOc2ccc(CC3SC(=O)NC3=O)cc2)nc1` (stereo not given) [Pioglitazone hydrochloride] yielded a 1-h baseline activity of -7.48.
Work on `CN1CCC[C@@H]1CCO[C@](C)(c1ccccc1)c1ccc(Cl)cc1` [Clemastine fumarate] yielded a 1-h baseline activity of 1.06.
Molecule `CN1CCN(CCCN2c3ccccc3Sc3ccc(Cl)cc32)CC1` [Prochlorperazine dimaleate] has a 1-h baseline activity of 4.26.
`CCCc1nc2c(C)cc(-c3nc4ccccc4n3C)cc2n1Cc1ccc(-c2ccccc2C(=O)O)cc1` [Telmisartan] gave a 1-h baseline activity of -7.8.
`Cc1nc(Nc2ncc(C(=O)Nc3c(C)cccc3Cl)s2)cc(N2CCN(CCO)CC2)n1` [Dasatinib] showed a 1-h baseline activity of -12.5.
With `CC1CNc2c(cccc2S(=O)(=O)N[C@@H](CCCNC(=N)N)C(=O)N2CC[C@@H](C)C[C@@H]2C(=O)O)C1` (stereo not given in full) [Argatroban] the 1-h baseline activity was 3.52.
In the case of `CS(=O)(=O)CCNCc1ccc(-c2ccc3ncnc(Nc4ccc(OCc5cccc(F)c5)c(Cl)c4)c3c2)o1` [Lapatinib], the 1-h baseline activity is reported as -5.01.
`CC(C)c1nc(N(C)S(C)(=O)=O)nc(-c2ccc(F)cc2)c1/C=C/[C@@H](O)C[C@@H](O)CC(=O)O` [Rosuvastatin calcium] was tested, and the 1-h baseline activity was 2.58.
`Cc1cc(C2CCCCC2)n(O)c(=O)c1` [Ciclopirox] showed a 1-h baseline activity of -1.84.
For `O=C(O)CCCc1ccccc1` [Sodium 4-Phenylbutyrate], the 1-h baseline activity was 0.969.
`COc1ccc(Cl)cc1C(=O)NCCc1ccc(S(=O)(=O)NC(=O)NC2CCCCC2)cc1` [Glibenclamide] gave a 1-h baseline activity of -0.0251.
`Nc1nc(Cl)nc2c1ncn2[C@@H]1O[C@H](CO)[C@@H](O)[C@@H]1F` [Clofarabine] showed a 1-h baseline activity of -5.31.
In the case of `COc1cc2ncnc(Nc3ccc(F)c(Cl)c3)c2cc1OCCCN1CCOCC1` [Iressa], the 1-h baseline activity is reported as -6.95.
For `CN1CCN2c3ncccc3Cc3ccccc3C2C1` (stereo not given) [Mirtazapine], the 1-h baseline activity was 11.7.
`CC(C)c1nc(CN(C)C(=O)N[C@H](C(=O)N[C@@H](Cc2ccccc2)C[C@H](O)[C@H](Cc2ccccc2)NC(=O)OCc2cncs2)C(C)C)cs1` [Ritonavir] showed a 1-h baseline activity of -4.53.
For `Cc1nc(-c2ccc(OCC(C)C)c(C#N)c2)sc1C(=O)O` [Febuxostat], the 1-h baseline activity was -2.75.
`Cn1cnc([N+](=O)[O-])c1Sc1ncnc2[nH]cnc12` [Azathioprine] showed a 1-h baseline activity of 7.62.
`Clc1ccccc1C(c1ccccc1)(c1ccccc1)n1ccnc1` [Clotrimazole] was tested, and the 1-h baseline activity was -22.9.
`Nc1nc(NC2CC2)c2ncn([C@H]3C=C[C@@H](CO)C3)c2n1` [Abacavir hemisulfate] was tested, and the 1-h baseline activity was 6.96.
`Nc1cc(N2CCCCC2)nc(N)[n+]1[O-]` [Minoxidil] showed a 1-h baseline activity of 1.13.
In the case of `O=C(c1ccc(OCCN2CCCCC2)cc1)c1c(-c2ccc(O)cc2)sc2cc(O)ccc12` [Raloxifene hydrochloride], the 1-h baseline activity is reported as -7.31.
With `CCOC(=O)[C@H](CCc1ccccc1)N[C@@H](C)C(=O)N1[C@H](C(=O)O)C[C@@H]2CCC[C@@H]21` [Ramipril] the 1-h baseline activity was 1.29.
`COc1c(C)c2c(c(O)c1C/C=C(\C)CCC(=O)O)C(=O)OC2` [Mycophenolic acid] showed a 1-h baseline activity of 1.89.
In the case of `CCC(=O)O[C@]1(C(=O)SCF)[C@H](C)C[C@H]2[C@@H]3C[C@H](F)C4=CC(=O)C=C[C@]4(C)[C@@]3(F)[C@@H](O)C[C@@]21C` [Fluticasone propionate], the 1-h baseline activity is reported as 6.52.
`CC(C)(C#N)c1cc(Cn2cncn2)cc(C(C)(C)C#N)c1` [Anastrozole] gave a 1-h baseline activity of 1.59.
`OC(CNCC(O)C1CCc2cc(F)ccc2O1)C1CCc2cc(F)ccc2O1` (stereo not given) [Nebivolol hydrochloride] was tested, and the 1-h baseline activity was -2.33.
`CCOc1ccccc1OCCN[C@H](C)Cc1ccc(OC)c(S(N)(=O)=O)c1` [Tamsulosin hydrochloride] showed a 1-h baseline activity of 3.66.
